# Data from the OligoGym collection.
# Biological target: AKR1C4
# Assay: pooled miR-30 sensor sort-seq; sequence = guide strand
# Settings: shRNA
# Further: reference of the scale not given here.
row,Sequence,sensor-assay potency score (higher = more potent)
1,TATCCTCTGATGTCAACTGGAA,-0.803
2,TTGGTAGTGGCGTCTCACCTGG,-0.771
3,ATATCCTCTGATGTCAACTGGA,-0.353
4,TACTTTTCCATTTTCATCTTTT,-0.351
5,TAAGGATGACATTCTACCTGGT,0.727
6,TTTGGTGACCTCTACAGCTCTG,0.239
7,TTGTGTTTCTTTGCTAAGGCAC,-0.225
8,AAAACCTGGATGTTCTCTCTGA,0.359
9,TAGAACTTTCATATCCTCTGAT,0.539
10,TTTCATATCCTCTGATGTCAAC,-1.3
11,TTGCTAAGGCACAAAGAACTGG,-0.934
12,TTGTTTGTGTTTCTTTGCTAAG,-1.47
13,TTCATCTTTTGGTAGTGGCGTC,-0.396
14,TTCAGTGAGCTTTCCAAGGCTG,0.323
15,AACATATCGATAATTTCTGTTT,-1.09
16,TAGACCATCTAGAACTTTCATA,-0.398
17,ATCATTTAGCTCTACACGCTGA,-0.425
18,TTCTGTTTAGACCATCTAGAAC,-1.64
19,TTATTGTATAAATAAGCAGAAT,-1.48
20,TGGATAATCAGGATGGTCCATA,-1.08
21,TTTGTTTGTGTTTCTTTGCTAA,0.179
22,AATCCATGACAACATATCGATA,-1.75

# Biological target: AKT3
# Assay: as above
# Settings: shRNA
row,Sequence,sensor-assay potency score (higher = more potent)
1,TTATCTTCTAACACCTCTGGTG,-0.243
2,TTTAAAAGGAGGTACAAGCTTT,-0.528
3,TATCTTCTAACACCTCTGGTGC,-0.701
4,TTATCATATACATCTTGCCAGT,-1.09
5,TAGTCTGAGCTGTAAATTCTTC,-1.06
6,TAGTCCACTGGAGACATCTGAT,-0.68
7,TATAACAGTAGTCCACTGGAGA,-0.667
8,TTGTCTTTCTTTTATGATGGGT,-0.0312
9,TTTATCATATACATCTTGCCAG,0.12
10,TATTGTAATAGTCTGAGCTGTA,0.29
11,TTATTGTAATAGTCTGAGCTGT,-0.326
12,TTGTAGAAAGGTAACCTCCCAC,-0.166

# Biological target: ALAD
# Assay: as above
# Settings: shRNA
row,Sequence,sensor-assay potency score (higher = more potent)
1,ATGATGTCAGCACCTGCTCTGC,-1.4
2,TTTGGTTTTCACTTGTCTGAGG,-0.0275
3,TACCACCTGACATCCTGCCTTG,-0.254
4,TAGGCTGTATGTCATCAGGAAC,-1.11
5,AAATTTGGCACTGTAGCTCATC,-0.696
6,TGATGATGATGTCAGCACCTGC,-1.54
